Data from the supplement of paper PMC10849652.
Of roughly 7,900 targets only a part is listed; those with a hit were picked by preference. About 0.6% of all pairs of compound and target were hits.

Assays:
Assay in all cases: log2 fold change, soluble protein after heating vs DMSO (PISA); higher = thermal stabilisation; K562 cells, 10 uM, 30 min; active = over 0.2 and 3.5 SD of the protein, either way, in both replicates (recomputed)
[1] = compound: CS(=O)(=O)c1ccc(-c2cnc(N)c(C(=O)Nc3ccccc3)n2)cc1
Summary of the method: (§1)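 K562 cells at 2×10^6 cells/mL were exposed to 10 μM compound for 30 min, then aliquots were heated for 3 min across 48°C-58°C, pooled, and extracted in PBS containing 0.5% NP-40 at 4°C. The supernatant after 21,000xg for 90 min was taken as soluble protein and measured by TMTpro 16plex LC-MS/MS with channel sums equalised. Thermal stability is reported relative to control samples, with values from duplicates. Fold changes are given on a log2 scale.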

crizotinib = compound: C[C@@H](Oc1cc(-c2cnn(C3CCNCC3)c2)cnc1N)c1c(Cl)ccc(F)c1Cl [crizotinib]
Summary of the method: as §1

[2] = compound: C[C@@H]1COCCN1C2=NC(=NC(=C2)C3(CC3)S(=O)(=O)C)C4=C5C=CNC5=CC=C4
Summary of the method: as §1

[3] = compound: C[C@H](C1=CC=C(C=C1)C(=O)NC2=C3C=CNC3=NC=C2)N
Summary of the method: as §1

duvelisib = compound: C[C@H](Nc1ncnc2nc[nH]c12)c1cc2cccc(Cl)c2c(=O)n1-c1ccccc1 [duvelisib]
Summary of the method: as §1

tozasertib = compound: Cc1cc(Nc2cc(N3CCN(C)CC3)nc(Sc3ccc(NC(=O)C4CC4)cc3)n2)n[nH]1 [tozasertib]
Summary of the method: as §1

[4] = compound: Cc1cc(SCc2sc(-c3ccc(C(F)(F)F)cc3)nc2C)ccc1OCC(=O)O
Summary of the method: as §1

doramapimod = compound: Cc1ccc(-n2nc(C(C)(C)C)cc2NC(=O)Nc2ccc(OCCN3CCOCC3)c3ccccc23)cc1 [doramapimod]
Summary of the method: as §1

ispinesib = compound: Cc1ccc(C(=O)N(CCCN)[C@@H](c2nc3cc(Cl)ccc3c(=O)n2Cc2ccccc2)C(C)C)cc1 [ispinesib]
Summary of the method: as §1

nilotinib = compound: Cc1cn(-c2cc(NC(=O)c3ccc(C)c(Nc4nccc(-c5cccnc5)n4)c3)cc(C(F)(F)F)c2)cn1 [nilotinib]
Summary of the method: as §1

[5] = compound: Cc1nc(Nc2n[nH]c3c2CN(C(=O)N[C@H](CN(C)C)c2ccccc2)C3(C)C)c2sccc2n1
Summary of the method: as §1

dasatinib = compound: Cc1nc(Nc2ncc(C(=O)Nc3c(C)cccc3Cl)s2)cc(N2CCN(CCO)CC2)n1 [dasatinib]
Summary of the method: as §1

[6] = compound: Cc1ncc(-c2ccnc(Nc3ccc(S(C)(=O)=O)cc3)n2)n1C(C)C
Summary of the method: as §1

[7] = compound: Cn1cc(-c2ccc3c(c2)CCN3C(=O)Cc2cccc(C(F)(F)F)c2)c2c(N)ncnc21
Summary of the method: as §1

[8] = compound: Cn1cc(-c2ccc3nnc(C(F)(F)c4ccc5ncccc5c4)n3n2)cn1
Summary of the method: as §1

mubritinib = compound: FC(F)(F)c1ccc(/C=C/c2nc(COc3ccc(CCCCn4ccnn4)cc3)co2)cc1 [mubritinib]
Summary of the method: as §1

gandotinib = compound: Cc1cc(Nc2cc(CN3CCOCC3)c3nc(C)c(Cc4ccc(Cl)cc4F)n3n2)n[nH]1 [gandotinib]
Summary of the method: as §1

bafetinib = compound: Cc1ccc(NC(=O)c2ccc(CN3CC[C@H](N(C)C)C3)c(C(F)(F)F)c2)cc1Nc1nccc(-c2cncnc2)n1 [bafetinib]
Summary of the method: as §1

[9] = compound: Cc1cccc(CC(=O)N2CCc3c2ccc(-c2cn(C)c4ncnc(N)c24)c3F)n1
Summary of the method: as §1

tipifarnib = compound: Cn1cncc1[C@@](N)(c1ccc(Cl)cc1)c1ccc2c(c1)c(-c1cccc(Cl)c1)cc(=O)n2C [tipifarnib]
Summary of the method: as §1

Measured: log2 fold change

COG2 (UniProt Q14746)
inactive: [1] -0.029 | crizotinib -0.17 | [2] 0.094 | [3] 0.483 | duvelisib -0.094 | tozasertib -0.153 | [4] 0.061 | doramapimod 0 | ispinesib -0.264 | nilotinib -0.169 | [5] -0.006 | dasatinib -0.051 | [6] 0.133 | [7] -0.074 | [8] 0.245 | mubritinib -0.035

COPS3 isoform 2 (UniProt Q9UNS2)
Chain of UniProt Q9UNS2 (Q9UNS2 whole entry, looked up): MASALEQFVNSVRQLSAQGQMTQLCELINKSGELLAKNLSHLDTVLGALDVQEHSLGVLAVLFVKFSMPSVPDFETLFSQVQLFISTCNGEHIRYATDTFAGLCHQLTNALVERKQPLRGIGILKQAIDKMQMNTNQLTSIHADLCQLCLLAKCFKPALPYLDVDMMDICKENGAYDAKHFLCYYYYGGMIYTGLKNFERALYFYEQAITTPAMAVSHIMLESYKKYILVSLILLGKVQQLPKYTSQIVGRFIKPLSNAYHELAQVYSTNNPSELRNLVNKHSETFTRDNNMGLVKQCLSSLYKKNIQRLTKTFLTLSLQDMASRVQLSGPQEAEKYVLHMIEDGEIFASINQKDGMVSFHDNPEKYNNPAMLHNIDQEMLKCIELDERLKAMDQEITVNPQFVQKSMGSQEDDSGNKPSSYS
inactive: [1] 0.054 | crizotinib 0.046 | [2] 0.116 | gandotinib -0.084 | tozasertib -0.165 | doramapimod 0.028 | ispinesib -0.371 | bafetinib -0.19 | [9] -0.295 | nilotinib -0.041 | [5] 0.227 | [6] -0.194 | [8] 0.418 | tipifarnib 0.029 | mubritinib 0.138

CMTM3 (UniProt Q96MX0)
inactive: [1] 0.063 | crizotinib -0.007 | [2] -0.002 | [3] -0.133 | duvelisib 0.028 | gandotinib 0.132 | tozasertib -0.026 | [4] -0.102 | doramapimod -0.065 | bafetinib 0.05 | [9] -0.078 | nilotinib -0.056 | [5] -0.007 | dasatinib 0.017 | [6] 0.013 | [7] 0.05 | tipifarnib 0.098 | mubritinib -0.052

CDKN1B (UniProt P46527)
Chain of UniProt P46527 (P46527 whole entry, looked up): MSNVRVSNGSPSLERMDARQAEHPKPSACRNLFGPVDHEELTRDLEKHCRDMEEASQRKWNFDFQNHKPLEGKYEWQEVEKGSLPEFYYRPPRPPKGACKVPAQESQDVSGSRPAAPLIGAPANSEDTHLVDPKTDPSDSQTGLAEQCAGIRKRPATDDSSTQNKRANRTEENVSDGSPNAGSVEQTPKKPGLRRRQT
inactive: [1] -0.017 | crizotinib -0.018 | [2] -0.295 | [3] -0.065 | duvelisib 0.059 | gandotinib 0.077 | [4] -0.06 | doramapimod -0.071 | ispinesib -0.01 | bafetinib -0.001 | [9] -0.05 | nilotinib 0.013 | [5] -0.097 | dasatinib 0.004 | [6] 0.149 | [7] 0.108 | [8] 0.04 | tipifarnib 0.009 | mubritinib 0.114

CDK17 isoform 2 (UniProt Q00537)
inactive: [1] 0.087 | crizotinib -0.082 | [2] -0.035 | [3] 0.076 | duvelisib -0.006 | gandotinib 0.057 | [4] 0.126 | doramapimod 0.028 | bafetinib 0.117 | [9] 0.039 | dasatinib -0.171 | [7] -0.07 | tipifarnib 0.037 | mubritinib -0.04

CRTC1 isoform 2 (UniProt Q6UUV9)
Chain of UniProt Q6UUV9 (Q6UUV9 whole entry, looked up): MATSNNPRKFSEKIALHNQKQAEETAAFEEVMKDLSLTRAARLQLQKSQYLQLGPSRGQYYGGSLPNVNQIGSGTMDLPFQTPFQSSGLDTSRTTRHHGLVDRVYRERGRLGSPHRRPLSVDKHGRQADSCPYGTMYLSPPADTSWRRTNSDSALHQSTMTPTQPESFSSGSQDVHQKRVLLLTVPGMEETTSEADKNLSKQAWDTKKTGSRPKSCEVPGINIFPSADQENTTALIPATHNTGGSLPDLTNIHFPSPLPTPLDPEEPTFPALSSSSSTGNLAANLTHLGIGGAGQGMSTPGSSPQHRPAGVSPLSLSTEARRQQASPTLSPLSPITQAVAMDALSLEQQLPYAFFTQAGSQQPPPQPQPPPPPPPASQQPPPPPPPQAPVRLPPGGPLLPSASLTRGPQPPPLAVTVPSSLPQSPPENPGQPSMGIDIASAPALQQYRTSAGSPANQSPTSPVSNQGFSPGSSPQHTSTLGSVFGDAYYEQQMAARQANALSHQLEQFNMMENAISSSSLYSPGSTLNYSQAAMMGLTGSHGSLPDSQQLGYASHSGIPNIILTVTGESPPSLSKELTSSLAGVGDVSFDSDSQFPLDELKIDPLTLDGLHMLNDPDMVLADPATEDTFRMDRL
inactive: [1] -0.068 | crizotinib -0.016 | [2] 0.192 | duvelisib 0.139 | gandotinib 0.008 | tozasertib -0.004 | [4] -0.076 | doramapimod 0.005 | ispinesib -0.11 | bafetinib 0.021 | [9] -0.093 | dasatinib -0.034 | [8] -0.079 | tipifarnib -0.267

CCDC57 (UniProt Q2TAC2)
inactive: [1] -0.026 | crizotinib 0.06 | [2] 0.065 | [3] 0.139 | tozasertib 0.04 | doramapimod -0.035 | ispinesib -0.034 | bafetinib -0.025 | nilotinib -0.044 | [5] -0.023 | [6] -0.021 | [7] 0.068 | [8] -0.021 | tipifarnib -0.023 | mubritinib 0.031

CLINT1 isoform 3 (UniProt Q14677)
Chain of UniProt Q14677 (Q14677 whole entry, looked up): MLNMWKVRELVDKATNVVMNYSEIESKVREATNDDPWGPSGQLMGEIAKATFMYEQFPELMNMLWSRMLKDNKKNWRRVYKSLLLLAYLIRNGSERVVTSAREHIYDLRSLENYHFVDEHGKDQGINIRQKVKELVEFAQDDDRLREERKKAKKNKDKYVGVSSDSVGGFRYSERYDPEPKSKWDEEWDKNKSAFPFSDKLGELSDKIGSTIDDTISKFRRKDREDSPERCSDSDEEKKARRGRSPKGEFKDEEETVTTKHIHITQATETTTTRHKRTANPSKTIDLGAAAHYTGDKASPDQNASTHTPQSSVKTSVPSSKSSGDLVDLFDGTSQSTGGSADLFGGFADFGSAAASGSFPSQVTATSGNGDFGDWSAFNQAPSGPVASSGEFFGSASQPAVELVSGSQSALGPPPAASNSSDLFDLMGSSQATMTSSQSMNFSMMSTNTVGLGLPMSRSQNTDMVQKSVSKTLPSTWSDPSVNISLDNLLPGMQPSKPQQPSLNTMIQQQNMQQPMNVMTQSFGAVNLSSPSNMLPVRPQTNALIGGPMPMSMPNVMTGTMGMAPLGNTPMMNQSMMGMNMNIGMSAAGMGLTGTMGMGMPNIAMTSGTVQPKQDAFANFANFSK
active: dasatinib 0.264
inactive: [1] -0.019 | crizotinib 0.02 | [3] 0.159 | duvelisib -0.029 | gandotinib 0.047 | tozasertib -0.025 | [4] -0.097 | doramapimod 0.012 | ispinesib -0.001 | bafetinib 0.024 | [9] -0.083 | nilotinib 0.042 | [5] 0.037 | [6] -0.026 | [7] -0.071 | [8] -0.083 | tipifarnib 0.017 | mubritinib 0.045

CDC42SE1 (UniProt Q9NRR8)
Chain of UniProt Q9NRR8 (Q9NRR8 whole entry, looked up): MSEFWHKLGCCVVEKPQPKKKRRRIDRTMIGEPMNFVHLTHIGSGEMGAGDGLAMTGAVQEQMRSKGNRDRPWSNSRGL
inactive: [1] 0 | crizotinib -0.099 | [2] 0.16 | [3] -0.031 | duvelisib 0.029 | tozasertib -0.106 | [4] -0.04 | doramapimod -0.06 | ispinesib -0.341 | bafetinib -0.37 | nilotinib 0.055 | [5] 0.055 | dasatinib -0.022 | [6] -0.155 | [7] 0.107 | [8] -0.002 | tipifarnib -0.01 | mubritinib -0.065

CDK19 (UniProt Q9BWU1)
Chain of UniProt Q9BWU1 (Q9BWU1 whole entry, looked up): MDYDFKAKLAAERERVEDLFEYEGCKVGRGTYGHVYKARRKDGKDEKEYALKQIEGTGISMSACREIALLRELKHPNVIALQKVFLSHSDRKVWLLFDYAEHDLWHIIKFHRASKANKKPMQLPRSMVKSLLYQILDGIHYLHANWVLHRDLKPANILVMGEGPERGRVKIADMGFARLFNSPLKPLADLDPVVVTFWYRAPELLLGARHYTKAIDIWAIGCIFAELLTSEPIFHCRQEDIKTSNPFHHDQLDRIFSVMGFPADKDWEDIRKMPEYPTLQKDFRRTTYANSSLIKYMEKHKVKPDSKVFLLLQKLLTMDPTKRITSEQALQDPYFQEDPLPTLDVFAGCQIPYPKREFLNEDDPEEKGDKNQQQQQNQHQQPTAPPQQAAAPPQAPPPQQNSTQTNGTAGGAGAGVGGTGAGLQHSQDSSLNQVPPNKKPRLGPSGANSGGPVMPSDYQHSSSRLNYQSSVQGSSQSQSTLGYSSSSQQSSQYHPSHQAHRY
inactive: [1] 0.042 | [2] 0.03 | [3] 0.401 | duvelisib -0.089 | gandotinib -0.051 | tozasertib -0.197 | [4] 0.034 | ispinesib 0.291 | [9] -0.014 | nilotinib -0.266 | [5] 0.297 | dasatinib 0.101 | [6] 0.338 | [7] -0.01 | [8] -0.054 | tipifarnib -0.045 | mubritinib 0.112

CDCA2 (UniProt Q69YH5)
Chain of UniProt Q69YH5 (Q69YH5 whole entry, looked up): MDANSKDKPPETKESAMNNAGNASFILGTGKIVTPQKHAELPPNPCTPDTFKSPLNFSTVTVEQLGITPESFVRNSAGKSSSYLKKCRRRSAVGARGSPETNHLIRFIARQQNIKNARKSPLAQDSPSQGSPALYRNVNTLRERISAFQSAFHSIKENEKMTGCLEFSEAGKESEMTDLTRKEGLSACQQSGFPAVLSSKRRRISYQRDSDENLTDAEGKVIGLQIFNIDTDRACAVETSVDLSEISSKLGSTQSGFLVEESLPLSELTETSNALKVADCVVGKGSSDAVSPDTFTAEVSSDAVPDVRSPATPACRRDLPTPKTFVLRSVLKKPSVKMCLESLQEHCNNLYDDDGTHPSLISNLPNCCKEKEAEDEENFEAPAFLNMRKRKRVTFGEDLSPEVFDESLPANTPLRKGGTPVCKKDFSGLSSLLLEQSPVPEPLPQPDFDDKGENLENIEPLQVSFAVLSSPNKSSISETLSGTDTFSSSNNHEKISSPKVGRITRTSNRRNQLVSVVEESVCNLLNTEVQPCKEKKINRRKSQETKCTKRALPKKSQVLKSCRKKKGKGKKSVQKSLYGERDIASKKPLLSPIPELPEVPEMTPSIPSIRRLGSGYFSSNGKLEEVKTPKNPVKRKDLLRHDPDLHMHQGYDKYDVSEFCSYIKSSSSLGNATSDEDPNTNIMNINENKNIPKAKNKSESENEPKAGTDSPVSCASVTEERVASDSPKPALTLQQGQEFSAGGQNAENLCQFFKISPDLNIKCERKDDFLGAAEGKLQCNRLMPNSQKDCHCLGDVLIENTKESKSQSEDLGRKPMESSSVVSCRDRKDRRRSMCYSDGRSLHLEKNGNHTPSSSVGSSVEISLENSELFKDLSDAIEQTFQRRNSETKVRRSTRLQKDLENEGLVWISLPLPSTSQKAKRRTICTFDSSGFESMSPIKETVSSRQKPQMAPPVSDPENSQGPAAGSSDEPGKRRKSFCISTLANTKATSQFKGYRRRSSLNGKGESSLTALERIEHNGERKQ
inactive: [1] 0.161 | crizotinib 0.025 | [2] 0.041 | [3] -0.021 | gandotinib 0.098 | tozasertib -0.159 | doramapimod 0.088 | ispinesib -0.04 | [9] -0.065 | nilotinib 0.164 | [5] -0.114 | [6] 0.042 | [7] 0.159 | [8] -0.215 | tipifarnib 0.182 | mubritinib -0.256

COX7B (UniProt P24311)
inactive: [1] -0.026 | crizotinib 0.013 | [2] 0.02 | [3] -0.171 | duvelisib 0.034 | gandotinib 0.05 | tozasertib 0.072 | [4] 0.014 | doramapimod -0.067 | bafetinib 0.109 | [9] 0.037 | nilotinib 0.053 | [5] 0.037 | dasatinib 0.074 | [6] 0.01 | [7] -0.011 | tipifarnib -0.024 | mubritinib 0.026

CAB39L (UniProt Q9H9S4)
active: gandotinib 0.448
inactive: [1] 0.13 | crizotinib 0.036 | [2] -0.01 | duvelisib -0.014 | tozasertib 0.03 | [4] 0.053 | doramapimod 0.024 | ispinesib -0.031 | bafetinib -0.055 | [9] -0.041 | dasatinib -0.255 | [8] -0.032 | tipifarnib 0.042

CASP8 isoform 9 (UniProt Q14790)
Chain of UniProt Q14790 (Q14790 whole entry, looked up): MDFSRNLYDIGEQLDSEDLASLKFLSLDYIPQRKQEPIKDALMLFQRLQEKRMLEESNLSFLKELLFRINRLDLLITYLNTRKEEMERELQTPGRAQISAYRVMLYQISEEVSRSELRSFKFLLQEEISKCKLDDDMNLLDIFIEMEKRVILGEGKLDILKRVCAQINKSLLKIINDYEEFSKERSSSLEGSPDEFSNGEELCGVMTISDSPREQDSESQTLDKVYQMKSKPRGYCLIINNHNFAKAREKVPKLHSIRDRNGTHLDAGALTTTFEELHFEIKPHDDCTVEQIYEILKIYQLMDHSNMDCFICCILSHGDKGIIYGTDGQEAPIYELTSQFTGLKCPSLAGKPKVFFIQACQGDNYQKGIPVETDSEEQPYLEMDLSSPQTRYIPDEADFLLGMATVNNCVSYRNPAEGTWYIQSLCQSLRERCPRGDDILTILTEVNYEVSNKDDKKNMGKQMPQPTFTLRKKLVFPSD
inactive: [1] 0.007 | crizotinib -0.02 | [2] -0.013 | duvelisib 0.104 | gandotinib -0.07 | tozasertib 0.181 | [4] -0.007 | doramapimod 0.072 | ispinesib -0.151 | bafetinib 0.072 | [9] 0.093 | nilotinib -0.183 | [5] 0.018 | dasatinib -0.039 | [6] 0.069 | [8] -0.066 | tipifarnib -0.094 | mubritinib -0.095

CCNC (UniProt P24863)
Chain of UniProt P24863 (P24863 whole entry, looked up): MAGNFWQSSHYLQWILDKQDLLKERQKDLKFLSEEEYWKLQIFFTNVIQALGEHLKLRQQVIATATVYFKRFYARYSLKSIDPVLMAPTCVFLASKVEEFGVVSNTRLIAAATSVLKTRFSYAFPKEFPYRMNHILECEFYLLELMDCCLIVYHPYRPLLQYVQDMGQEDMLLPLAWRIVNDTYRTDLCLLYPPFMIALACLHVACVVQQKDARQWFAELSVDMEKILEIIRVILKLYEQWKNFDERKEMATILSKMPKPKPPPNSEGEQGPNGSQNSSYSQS
active: doramapimod 0.373
inactive: [1] 0.051 | crizotinib -0.004 | [2] 0.027 | [3] 0.247 | duvelisib 0.044 | gandotinib -0.088 | [4] 0.018 | ispinesib 0.059 | bafetinib 0.031 | [9] 0.055 | dasatinib -0.074 | [7] -0.091 | [8] -0.015 | mubritinib -0.016

CNN3 (UniProt Q15417)
inactive: [1] 0.044 | [2] 0.075 | [3] -0.066 | duvelisib -0.02 | gandotinib -0.1 | tozasertib 0.069 | [4] 0.15 | bafetinib 0.02 | [9] -0.025 | nilotinib -0.066 | [5] -0.056 | dasatinib -0.057 | [6] 0.108 | [7] 0.023 | tipifarnib -0.107 | mubritinib 0.06

CDK4 (UniProt P11802)
Chain of UniProt P11802 (P11802 whole entry, looked up): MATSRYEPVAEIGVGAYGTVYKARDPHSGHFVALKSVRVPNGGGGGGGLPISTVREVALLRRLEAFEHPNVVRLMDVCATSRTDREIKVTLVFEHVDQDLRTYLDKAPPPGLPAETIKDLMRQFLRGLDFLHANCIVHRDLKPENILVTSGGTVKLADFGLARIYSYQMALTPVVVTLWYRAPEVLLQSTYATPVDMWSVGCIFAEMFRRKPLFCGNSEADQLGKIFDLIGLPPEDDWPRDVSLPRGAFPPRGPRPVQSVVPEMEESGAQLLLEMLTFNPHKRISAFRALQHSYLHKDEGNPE
inactive: [1] 0.108 | crizotinib -0.108 | [2] -0.152 | [3] 0.377 | duvelisib 0.104 | [4] 0.021 | doramapimod 0.079 | ispinesib 0.094 | bafetinib 0.022 | nilotinib -0.121 | [5] -0.042 | dasatinib -0.056 | [6] 0.031 | [7] -0.084 | [8] -0.117 | tipifarnib 0.046 | mubritinib 0.054

CLN5 (UniProt O75503)
Chain of UniProt O75503 (O75503 whole entry, looked up): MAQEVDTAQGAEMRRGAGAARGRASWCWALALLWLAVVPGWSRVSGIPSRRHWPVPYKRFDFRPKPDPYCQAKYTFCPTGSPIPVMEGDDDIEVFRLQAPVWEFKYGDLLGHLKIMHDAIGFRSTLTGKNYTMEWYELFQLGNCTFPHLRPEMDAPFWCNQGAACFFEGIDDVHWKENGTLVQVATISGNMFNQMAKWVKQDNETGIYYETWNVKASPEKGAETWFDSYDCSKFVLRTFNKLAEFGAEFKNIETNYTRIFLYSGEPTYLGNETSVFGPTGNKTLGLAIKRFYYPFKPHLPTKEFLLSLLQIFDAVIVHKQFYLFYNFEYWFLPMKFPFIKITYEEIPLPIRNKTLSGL
inactive: [1] 0.136 | crizotinib -0.733 | [2] 0.06 | [3] 0.046 | duvelisib 0.093 | gandotinib -0.077 | tozasertib -0.115 | [4] 0.073 | doramapimod 0.044 | [9] 0.019 | nilotinib 0.041 | [5] -0.508 | dasatinib -0.46 | [6] 0.026 | [7] -0.119 | tipifarnib 0.002 | mubritinib -0.169
active: bafetinib -0.945
